Inconclusive results are not listed. The source made the active and inactive calls. The calls were made as follows, unless noted: active = hit-call score of the fitted dose curve at least 0.9, where 1 is the maximum; inactive = score below 0.9.
How the values were obtained:
[1] = CCTE_Shafer_MEA_acute_AB: CCTE's Alamar Blue Assay for Cytotoxicity in the Neural Acute Assay, Shafer Lab (AID 2284069; active = hit-call score of the fitted dose curve at least 0.9, where 1 is the maximum;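 also: active compounds lower the viability signal compared with DMSO wells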)
Method in brief: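 Read-out: resazurin fluorescence (ex 544, em 590 nm) after CTB reagent at 1:6 dilution in fresh media. Cells: primary rat cortical neuron networks, DIV 13 or 15, chemically exposed on MEA plates; DMSO as negative control/baseline.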

[2] = CCTE_Shafer_MEA_acute_LDH: CCTE's Lactate Dehydrogenase Assay for Cytotoxicity in the Neural Acute Assay, Shafer Lab (AID 2284086; active = hit-call score of the fitted dose curve at least 0.9, where 1 is the maximum;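 also: active means LDH release rises above DMSO vehicle level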)
Method in brief: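 Rat cortical neurons cultured on microelectrode arrays; baseline 40-min recording, compound added, second 40-min recording; medium then sampled for released LDH (colorimetric kit, 490 nm). DMSO = negative control.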

DIO3 (gene 1735) = assay: CCTE_GLTED_hDIO3: CCTE's human Deiodinase 3 (DIO3) Inhibition Assay, Great Lakes Toxicology and Ecology Division (GLTED) Lab (AID 2284055; active = hit-call score of the fitted dose curve at least 0.9, where 1 is the maximum;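 also: potency is for inhibition seen as loss of released iodide signal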)
Method in brief: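 Absorbance from the Sandell-Kolthoff reaction reports iodide released by human DIO3 during a 3-hour incubation with chemical. Inhibition scored as signal loss against DMSO controls.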

[3] = CCTE_Shafer_MEA_dev_LDH: CCTE's Lactate Dehydrogenase Assay for Cytotoxicity in the Neural Network Formation Assay, Shafer Lab (AID 2284068; active = hit-call score of the fitted dose curve at least 0.9, where 1 is the maximum;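 also: exposure for twelve days from plating with re-dosing on DIV 5 and 9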)
Method in brief: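 Rat cortical primary neurons, MEA culture; dosing day 0–12, full medium plus compound exchange DIV 5, 9. Read-out: LDH enzyme activity, spectrophotometric. DMSO = negative control/baseline; signal loss → cytotoxicity.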

[4] = CCTE_Shafer_MEA_dev_AB: CCTE's Alamar Blue Assay for Cytotoxicity in the Neural Network Formation Assay, Shafer Lab (AID 2284083; active = hit-call score of the fitted dose curve at least 0.9, where 1 is the maximum;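 also: resazurin reduction fluorescence as viability of cultured neurons; twelve days of exposure from plating with re-dosing on DIV 5 and 9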)
Method in brief: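 Rat cortical primary cultures, 1.5 x 10^5 cells/well on MEA; continuous compound exposure over 12 days of network development, re-dosed with full medium change DIV 5 and 9. Alamar Blue fluorescence; loss of signal = cytotoxicity vs DMSO baseline.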

[5] = CCTE_Shafer_MEA_dev_mutual_information_norm: CCTE's Neural Network Formation Assay for Mutual Information Normalization, Shafer Lab (AID 2284091);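 as to AC50: mutual information between electrodes summarised as area under curve across four recording days; potency is for a decrease in mutual information relative to DMSO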
Method in brief: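 Developing rat cortical networks on 16-electrode MEA wells are treated throughout formation (DIV 0–12). Shared electrode information is recorded four times, converted to area-under-curve, and fitted for decreases against DMSO vehicle.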

[6] = CCTE_Shafer_MEA_dev_correlation_coefficient_mean: CCTE's Neural Network Formation Assay for Mean Correlation Coefficient, Shafer Lab (AID 2284093);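 as to AC50: well mean pairwise spike train correlation integrated as AUC over recording days 5 to 12; potency fitted for loss of correlation relative to DMSO vehicle wells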
Method in brief: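 Rat cortical cultures, 1.5 x 10^5 cells/well, dosed from day 0 for 12 days. Spontaneous spikes recorded DIV 5/7/9/12; electrode-pair correlation coefficients averaged, AUC taken. Fit in loss direction vs DMSO.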

[7] = IUF_NPC1b_proliferation_BrdU_72hr: Leibniz Research Institute for Environmental Medicine (IUF) 72-hour Neural Progenitor Cell Bromodeoxyuridine (BrdU) Proliferation Assay (NPC1b) (AID 2284207)
Method in brief: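 Proliferation of primary human neural progenitor cells: 72 h compound treatment at 37C, 5% CO2, pH 7.2-7.6, in EGF/FGF-containing medium. Readout is BrdU uptake (last 16 h) by chemiluminescent ELISA, normalised to DMSO.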

[8] = IUF_NPC1a_proliferation_area_72hr: Leibniz Research Institute for Environmental Medicine (IUF) 72-hour Neural Progenitor Cell Proliferation Area Assay (NPC1a) (AID 2284208)
Method in brief: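 Measured in 3D suspension: each well held one primary hNPC sphere grown with EGF and FGF at pH 7.2-7.6. Compound stayed on for 72 h, then area was imaged; spheres lacking growth factors defined reduced proliferation.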

[9] = IUF_NPC1_viability_72hr: Viability Assessment at 72 hours in the Leibniz Research Institute for Environmental Medicine (IUF) Neural Progenitor Cell Proliferation Assay (NPC1) (AID 2284209)
Method in brief: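 hNPC spheres, 1/well, EGF+FGF medium, 37C/5% CO2; dosed day 0, 72 h, no re-dosing. Resazurin reduction (alamar blue) fluorescence; DMSO = negative control/baseline; growth-factor-free wells as positive control.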

[10] = CCTE_Mundy_HCI_Cortical_Synap_Neur_Matur_NeuriteSpotCountPerNeuriteLength: CCTE's Synaptogenesis and Neurite Maturation Assay in rat cortical cells for Neurite Spot Count per Neurite Length, Mundy Lab (AID 2284210)
Method in brief: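 Primary rat cortical neurons, compound exposure DIV 7–12, 288.33 h endpoint. Hoechst, anti-MAP2 and anti-synaptophysin labelling; neurite-associated puncta per neurite length scored by automated imaging relative to DMSO controls.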

[11] = CCTE_Mundy_HCI_Cortical_Synap_Neur_Matur_BPCount: CCTE's Synaptogenesis and Neurite Maturation Assay in rat cortical cells for Branch Point Count, Mundy Lab (AID 2284211)
Method in brief: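 Rat primary cortical cultures, AraC added DIV 5; chemicals dosed DIV 7 through DIV 12. Fixed cells stained for MAP2, synaptophysin and Hoechst; neurite branch points counted by automated high-content imaging, fitted relative to DMSO.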

[12] = CCTE_Mundy_HCI_Cortical_NOG_NeuriteCount: CCTE's Neurite Outgrowth Assay in rat cortical cells for Neurite Count, Mundy Lab (AID 2284212);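 also: cells fixed about two days after chemical exposure began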
Method in brief: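 Neurite number per cell from high-content imaging of betaIII-tubulin immunostaining, with Hoechst nuclear counterstain.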

[13] = CCTE_Mundy_HCI_Cortical_NOG_NeuriteLength: CCTE's Neurite Outgrowth Assay in rat cortical cells for Neurite Length, Mundy Lab (AID 2284213);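 as to AC50: neurites imaged about 48 to 50 h after chemical exposure began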
Method in brief: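 Neurite length was read by high-content imaging of βIII-tubulin-labelled neurites in rat primary cortical cultures. Activity was fitted relative to DMSO.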

[14] = CCTE_Mundy_HCI_Cortical_Synap_Neur_Matur_NeuriteLength: CCTE's Synaptogenesis and Neurite Maturation Assay in rat cortical cells for Neurite Length, Mundy Lab (AID 2284214)
Method in brief: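 Rat cortical neurons, AraC at DIV 5; compound + media change DIV 7, end DIV 12 (288.33 h). Fix, MAP2/synaptophysin/Hoechst immunostain, automated HCI of neurite length vs DMSO.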

[15] = CCTE_Mundy_HCI_Cortical_Synap_Neur_Matur_NeuriteSpotCountPerNeuron: CCTE's Synaptogenesis and Neurite Maturation Assay in rat cortical cells for Neurite Spot Count per Neuron Count, Mundy Lab (AID 2284215)
Method in brief: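 Developing rat cortical neurons, with glia suppressed by AraC, are exposed to chemicals from DIV 7 to DIV 12. Automated fluorescence imaging of MAP2-labelled neurites and synaptophysin puncta yields a count per neuron, normalised against DMSO wells.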

[16] = UKN5_HCS_SBAD2_cell_viability: Viability Assessment in the University of Konstanz (UKN) Leist Lab Neurite Outgrowth Assay in human iPSC-derived immature Dorsal Root Ganglia Neurons (UKN5) (AID 2284056)
Method in brief: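 iPSC-derived immature peripheral neurons (SBAD2) seeded on Matrigel with CHIR99021, SU5402 and DAPT, dosed 1 h later for 24 h. Viability from Hoechst H-33342 and calcein-AM live staining, high-content imaging; bidirectional fit versus DMSO.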

[17] = UKN5_HCS_SBAD2_neurite_outgrowth: University of Konstanz (UKN) Leist Lab Neurite Outgrowth Assay in human iPSC-derived immature Dorsal Root Ganglia Neurons (UKN5) (AID 2284070); settings: actives raise or lower the signal
Method in brief: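 Read-out: calcein-AM-stained neurite area by high-content imaging, Hoechst H-33342 for viability, after 24 h exposure of iPSC-derived immature dorsal root ganglia neurons. Activity fitted in both directions relative to DMSO baseline.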

[18] = UKN2_HCS_IMR90_neural_migration: University of Konstanz (UKN) Leist Lab Neural Crest Cell Migration Assay in human induced IMR90 Pluripotent Stem Cells (UKN2) (AID 2284204); settings: actives raise or lower the signal
Method in brief: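 Migration of human IMR90-derived neural crest cells into a stopper-defined gap is imaged after 24 h chemical treatment. Activity is fitted bidirectionally relative to DMSO.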

[19] = UKN4_HCS_LUHMES_neurite_outgrowth: University of Konstanz (UKN) Leist Lab Neurite Outgrowth Assay in human LUHMES cells (UKN4) (AID 2284206); settings: actives raise or lower the signal
Method in brief: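 Day 0 switch to differentiation medium; day 2 replate (30000 cells/well) without cAMP and GDNF; compounds added 30 min–2 h later. At 23.5 h, 30 min calcein-AM/H-33342 live stain, then imaging.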

Measured: AC50

Oc1cc(Cl)c(Cl)cc1Cl
inactive: [1] | [2]

O=[N+]([O-])c1ccc(Cl)c([N+](=O)[O-])c1
active: DIO3 (gene 1735) 7.41 µM

CC(C)[C@@H](Nc1ccc(C(F)(F)F)cc1Cl)C(=O)OC(C#N)c1cccc(Oc2ccccc2)c1 (stereo partly drawn)
inactive: [1] | [2] | [7] | [8] | [9] | [10] | [11] | [12] | [13] | [14]
active: [3] 23.5 µM | [4] 14.5 µM | [5] 9.36 µM | [6] 14.5 µM | [15] 4.59 µM

CC1(C)[C@H](C(=O)O[C@H](C#N)c2cccc(Oc3ccccc3)c2)[C@@H]1/C=C(\Cl)C(F)(F)F
active: [3] 22.7 µM | [4] 12.9 µM | [5] 1.4 µM | [6] 5.11 µM | [7] 3.63 µM | [10] 4.59 µM | [11] 2.28 µM | [12] 19.9 µM | [13] 19.5 µM | [14] 2.35 µM | [15] 2.16 µM
inactive: [8] | [9]

CNC(=O)CSP(=O)(OC)OC
inactive: [3] | [17] | [5] | [6] | [18] | [19] | [7] | [8] | [9] | [10] | [11] | [12] | [13] | [14] | [15]
active: [16] 20.9 µM

NC(=O)c1ccc(N)nc1
active: [3] 6.05 µM | [4] 8.53 µM | [5] 7.61 µM | [6] 4.57 µM | [11] 9.07 µM | [12] 14.5 µM | [13] 14 µM | [14] 9.47 µM | [15] 9.32 µM
inactive: [10]

CCCCOC(=O)COC(=O)c1ccccc1C(=O)OCCCC
inactive: [1] | [2]

CCOCn1c(-c2ccc(Cl)cc2)c(C#N)c(Br)c1C(F)(F)F
active: [3] 12.1 µM | [4] 20.4 µM | [5] 1.72 µM | [6] 5.53 µM | [18] 9.47 µM | [8] 26.3 µM | [9] 26.8 µM | [10] 22.7 µM | [11] 13.1 µM | [12] 23.2 µM | [13] 22.4 µM | [14] 15.5 µM | [15] 13.5 µM
inactive: [7]

O=C1c2ccccc2C(=O)C1C(=O)C(c1ccccc1)c1ccc(Cl)cc1 (stereo not drawn)
active: DIO3 (gene 1735) 68.5 µM

CC(=O)C(F)(F)C(F)(F)F
inactive: [5] | [6]

CC(F)(F)CC(F)(F)F
inactive: [4] | [5] | [6]

Cc1ccccc1OP(=O)(Oc1ccccc1C)Oc1ccccc1C
inactive: [2] | [7] | [8] | [9] | [10]
active: [3] 20.2 µM | [4] 21.1 µM | [5] 11.5 µM | [6] 15 µM | [18] 4.73 µM | [11] 26.4 µM | [12] 19.2 µM | [13] 19.6 µM | [14] 3.54 µM | [15] 3.81 µM

FC(F)OCC(F)(F)C(F)(F)F
inactive: [5] | [6]

O=C(Cc1ccccc1)OCCc1ccccc1
inactive: [2]

Clc1cccc(Cl)c1Cl
inactive: [2]

CCCCCCCCCCCCc1cccc(S(=O)(=O)O)c1
inactive: [1] | [2]
active: DIO3 (gene 1735) 38.1 µM

CC(=Cc1ccccc1)[N+](=O)[O-]
active: DIO3 (gene 1735) 64.6 µM

Oc1ccc(Cc2ccc(O)cc2)cc1
inactive: [1]

CS(=O)(=O)c1ccc(C(=O)C2C(=O)CCCC2=O)c(Cl)c1COCC(F)(F)F
inactive: [4] | [2] | [5] | [6] | [7] | [8] | [9] | [10] | [11] | [12] | [13] | [14] | [15]

O=S1(=O)OC(c2cc(Br)c(O)c(Br)c2)(c2cc(Br)c(O)c(Br)c2)c2ccccc21
active: DIO3 (gene 1735) 13 µM

CC(C)(C)c1ccccc1O
inactive: [1] | [2]

OCCCCO
inactive: [1] | [2]

N#CCC#N
active: DIO3 (gene 1735) 58 µM

OC(Cc1ccccc1Cl)(Cn1[nH]cnc1=S)C1(Cl)CC1 (stereo not drawn)
inactive: [8] | [9] | [12] | [13]
active: [3] 73.5 µM | [4] 71.3 µM | [5] 6.39 µM | [6] 21.5 µM | [18] 35.4 µM | [7] 0.0417 µM | [10] 80.4 µM | [11] 50 µM | [14] 42.7 µM | [15] 50 µM

O=S(=O)(F)C(F)(F)C(F)(F)C(F)(F)C(F)(F)F
inactive: [4] | [5] | [6]

Cc1cc(C(F)(C(F)(F)F)C(F)(F)F)ccc1NC(=O)c1cccc(I)c1C(=O)NC(C)(C)CS(C)(=O)=O
active: [3] 11.3 µM | [4] 4.32 µM | [6] 19.2 µM | [19] 0.264 µM
inactive: [2] | [5] | [7] | [8] | [9] | [10] | [11] | [12] | [13] | [14] | [15]

CN(C)C(=S)S
inactive: [1]

N#Cc1cccnc1
inactive: [2]

O=S1OC[C@@H]2[C@H](CO1)[C@]1(Cl)C(Cl)=C(Cl)[C@@]2(Cl)C1(Cl)Cl (stereo partly drawn)
inactive: [16] | [17] | [7] | [8]
active: [18] 14.6 µM | [19] 18.6 µM | [9] 2.59 µM

C=CCOC(F)(C(F)(F)F)C(F)(F)F
inactive: [5] | [6]

C=CC(F)(C(F)(F)F)C(F)(F)C(F)(F)F (stereo not drawn)
inactive: [3] | [5] | [6]
